# Screening data deposited in PubChem by National Center for Advancing Translational Sciences (NCATS).
# Cruzain inh noDet – qHTS Assay for Promiscuous and Specific Inhibitors of Cruzain (without detergent); purified cruzain, Z-FR-AMC fluorescence, no detergent; Potency, µM, without a hit: max response, negative = inhibition, usual class: inhibitors; hit rate 2.3% among 200,000; AID 1476, 2009;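 note: plate controls were enzyme without inhibitor for no effect and buffer without enzyme for full effect; nearly all actives have a fitted effect of over 40% in size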
# Target sequence (P25779 123-467 limits assumed): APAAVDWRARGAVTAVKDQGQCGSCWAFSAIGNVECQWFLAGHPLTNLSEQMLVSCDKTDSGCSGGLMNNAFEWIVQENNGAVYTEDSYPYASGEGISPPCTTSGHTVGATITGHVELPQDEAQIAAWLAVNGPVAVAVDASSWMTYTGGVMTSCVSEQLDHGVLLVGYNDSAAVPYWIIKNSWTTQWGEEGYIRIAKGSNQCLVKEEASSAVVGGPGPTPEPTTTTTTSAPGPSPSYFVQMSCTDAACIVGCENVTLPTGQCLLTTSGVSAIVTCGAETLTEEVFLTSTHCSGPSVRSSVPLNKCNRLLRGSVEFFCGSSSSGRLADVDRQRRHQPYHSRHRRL
#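 Purified cruzain at 1.5 nM, pre-incubated 15 min with compound at room temperature in 100 mM sodium acetate pH 5.5, 5 mM DTT, 0.00005% Triton X-100. Reaction started with 2 uM Z-FR-AMC; AMC fluorescence increase over 60 s gives rate.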
# Cruzain inh Det – qHTS Assay for Promiscuous and Specific Inhibitors of Cruzain (with detergent). Cruzipain (Trypanosoma cruzi), P25779. purified cruzain, Z-FR-AMC fluorescence, 0.01% Triton. Potency, µM, for the others: max response, negative = inhibition, usual class: inhibitors. hit rate 0.43% among 200,000. AID 1478, 2009;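 note: plate controls were neutral wells for no effect and buffer without enzyme for full effect; nearly all actives have a fitted effect of over 40% in size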
#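 Purified cruzain (1.5 nM final) was preincubated with compounds for 15 min at room temperature in 100 mM sodium acetate pH 5.5, 5 mM DTT, 0.01% Triton X-100. Reaction started with 2 uM Z-FR-AMC; AMC fluorescence change over 60 s gave activity.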
# * marks the source's active call; other numbers are inactive results; ? = inconclusive. This is a sample that favours compounds with a hit; in the whole collection about 2.4% have one here. Calls come from the whole dose curve; as a rule, active = well fitted curve in the direction sought with a large enough effect; inconclusive = small, poorly fitted or top-dose-only effect, or another doubt; inactive = no such curve, though single readings can be large; an effect the other way counts as inactive or inconclusive. Potency is the fitted concentration of half-maximal effect.
SMILES,Cruzain inh noDet,Cruzain inh Det
CCOc1ccc(N2Cc3ccccc3C2)cc1,16µM*,4%
COc1ccccc1-c1noc(-c2ccc(N(C)Cc3ccccc3)c([N+](=O)[O-])c2)n1,-24%,-2%
C=CCOc1ccc2cccc(/C=N/NC(=O)c3cc4cc([N+](=O)[O-])ccc4s3)c2c1,6.3µM*,0%
CC(C)OC(=O)c1c(NC(=O)C2c3ccccc3Oc3ccccc32)sc2c1CCCC2,6.3µM*,-7%
Nc1c(C(=O)Nc2nc3ccccc3s2)sc2nc(-c3cccs3)ccc12,7.9µM*,-9%
CCc1ccc2c(c1)NC(c1cccnc1)=NC(c1ccc(C(C)(C)C)cc1)=N2,?,-5%
Cc1cc(=O)oc2cc(OCC(=O)NCCc3nc4ccccc4[nH]3)ccc12,2.5µM*,13µM*
CCOc1ccc(NC(=O)C(=O)NCCc2sc(-c3ccc(C)cc3)nc2C)cc1,1%,1%
Brc1cc2c(cc1C1Nc3ccccc3C3C=CCC31)OCO2 (stereo not drawn),?,-3%
CCOC(=O)c1sc(NC(=O)COC(=O)CNC(=O)c2ccco2)c(C(=O)OCC)c1C,?,-14%
COc1ccccc1NC(=O)c1c(NC(=O)c2ccco2)sc2c1CCC(C(C)(C)C)C2 (stereo not drawn),-6%,-1%
CCc1ccccc1NC(=O)CCCN1C(=O)COc2ccc(C)cc21,-5%,-4%
C=CCn1c(SCC(=O)Nc2nccs2)nnc1-c1cc2cccc(OC)c2o1,25µM*,5%
COc1cccc(NS(=O)(=O)c2ccc3[nH]cc(C(=O)NCCc4ccc(C)cc4)c(=O)c3c2)c1,13µM*,3%
COC(=O)c1cc2sccc2n1CC(=O)Nc1ccc(C)cc1C,-21%,-2%
COc1ccc2cc(C(=O)NCc3ccc4c(c3)CCN4C(=O)c3ccccc3)[nH]c2c1,?,-1%
CCOC(=O)C1=NN(c2ccc(OC)cc2)C(c2ccccc2)CC1=O (stereo not drawn),-9%,-11%
Cc1ccc(Cl)cc1NC(=O)Cn1cc2c(n1)CCCCC2,-4%,-2%
O=C(CC1C(=O)N(c2ccccc2)C(=O)N1Cc1ccc2c(c1)OCO2)Nc1ccccc1 (stereo not drawn),-4%,-1%
CCOC(=O)c1ccc(NC(=O)C(CC)Sc2nnc3c4ccccc4n(C)c3n2)cc1 (stereo not drawn),?,-2%
CCOC(=O)c1c(C)[nH]c(C)c1S(=O)(=O)NCC(=O)Nc1cccc(SC)c1,1%,0%
O=c1[nH]c(=O)n(-c2ccccc2)c(O)c1/C=C1/C(c2ccccc2)=Nc2ccccc21,-12%,-5%
COc1ccc(CNc2ncnc3ccc(-c4ccccc4OC)cc23)c(OC)c1,18%,-2%
COc1cc(NS(=O)(=O)c2ccc(Nc3nc(-c4cccc([N+](=O)[O-])c4)cs3)cc2)nc(OC)n1,32µM*,-9%
CN(C)S(=O)(=O)c1cccc(N=C2NN=C(c3ccccc3)CS2)c1,32µM*,-3%
SMILES,Cruzain inh noDet,Cruzain inh Det
O=C(Nc1ccccc1)Nc1nc(-c2ccc(Cl)cc2)cs1,16µM*,2%
CCCCc1nc(NCc2ccccc2)c(C#N)c2c1COC(C)(C)C2,25µM*,3%
O=[N+]([O-])c1ccc2c(c1)Cc1cc(N=Cc3ccc4c(c3)OCO4)ccc1-2,-3%,-1%
O=C(NCCc1ccccc1)C(=O)NCC(c1cccnc1)N1CCN(c2ccccc2)CC1 (stereo not drawn),4%,-1%
COc1cccc(NC(=O)Cn2c(=O)n(Cc3ccc(C(=O)NCc4ccc5c(c4)OCO5)cc3)c(=O)c3ccccc32)c1,13µM*,-2%
COc1cc2cc(c1Cl)N(C)C(=O)C[C@H](OC(=O)C(C)C)[C@]1(C)O[C@@H]1[C@@H](C)[C@H]1C[C@](O)(NC(=O)O1)[C@@H](OC)/C=C\C=C(\C)C2,?,0%
N=C1[C@@H](O)[C@]2(I)c3ccccc3N3C(=N)[C@H](O)[C@@H]4c5ccccc5N1[C@@H]4[C@@H]32,-1%,-3%
CC1(C(=O)NC2CCCCC2)Cc2ccccc2C(=O)N1Cc1ccccc1Cl (stereo not drawn),10%,-1%
N#Cc1cc2c(=O)n3ccccc3nc2n(-c2nnc(SCc3ccccc3)s2)c1=O,3%,1%
O=C1N/C(=C/c2ccco2)C(=O)N1Cc1ccccc1F,1%,-7%
CCN(CC)S(=O)(=O)c1nnc(NC(=O)COc2ccc(C)cc2)s1,5%,-3%
COC(=O)c1c(NC(=O)CN2C(=O)c3ccccc3C2=O)sc(Cc2ccc3c(c2)OCO3)c1C,10µM*,-1%
COc1ccc(-c2noc(Cn3c(=O)c4ccccc4n(CC(=O)Nc4cccc(C(F)(F)F)c4)c3=O)n2)cc1,16µM*,-3%
CC1(C)Cc2c(C#N)c(NCCN3CCOCC3)nc(-c3ccco3)c2CO1,3%,-8%
COc1cc2c(cc1OC)[C@@H]1CC(=O)[C@@H](CC(C)C)CN1CC2,-9%,-4%
COc1ccc2c(Sc3ccccc3)c(C(=O)NCCN(C)C)[nH]c2c1,18%,-10%
COc1cc(OC)c(NC(=O)c2noc3c2CSc2ccccc2-3)cc1Cl,-3%,-8%
CCCn1c(-c2ccc(F)cc2)nc2c(NCCCCN(C)C)nc(C)nc21,2%,-8%
COC(=O)[C@@H](NC(=O)O[C@@H]1C(=O)c2ccc(OC)cc2O[C@H]1c1ccc2c(c1)OCO2)C(C)C,12%,-3%
CCCCOc1cccc(C(=O)N(Cc2ccc(N(C)C)cc2)C2CCS(=O)(=O)C2)c1 (stereo not drawn),26%,-5%
O=C(NC(=S)Nc1nc2ccccc2s1)c1cccs1,-26%,-9%
COc1cc(NC(=O)NC(C)c2c(-n3cccc3)sc3c2CCN(C)C3)cc(OC)c1 (stereo not drawn),2%,-2%
COc1ccccc1-c1nccc(NCc2cccs2)n1,?,3%
O=C(COc1ccccc1)NC(=S)Nc1ccc2c3c(cccc13)CC2,?,-8%
Cc1ccc(Cl)cc1N1CCN(C(=O)C2CCN(S(=O)(=O)c3c(C)noc3/C=C/c3ccccc3F)CC2)CC1,6.3µM*,-2%
SMILES,Cruzain inh noDet,Cruzain inh Det
CN(Cc1ccccc1)C(=O)[C@H](Cc1ccc2ccccc2c1)NC(=O)[C@@H]1C[C@@H](O)CN1C(=O)c1cn(C)c2ccccc12,?,-1%
Oc1ccc2ccccc2c1/C=C\c1ccc2c(Br)cc(Br)c(O)c2n1,3.2µM*,1%
COC(=O)c1ccc(C(NC(=O)OCc2ccccc2)/C(=C/[C@@H](C)C(=O)Nc2ccc(OC)cc2)c2cccnc2)cc1 (stereo partly drawn),-4%,4%
Cc1ccc(O)c(C2=Nc3ccccc3N=C(c3ccco3)C2)c1,17%,0%
Nc1nc(N)nc(CCCc2nc(N)nc(N)n2)n1,4%,3%
COc1cc2c(cc1NC(=O)/C=C/c1ccccc1)oc1ccccc12,?,0%
Cc1cc(C)cc(C(=O)NC(=S)Nc2ccc(-c3cc4ccccc4oc3=O)cc2)c1,10µM*,-1%
COc1cc(Cl)cc2c1Sc1ccccc1/C2=C/CCN(C)C,1%,-9%
COc1ccc(-c2cnnc(N/N=C/C(C)=C/c3ccccc3)n2)cc1,10µM*,-4%
CCN1CCc2nc(NC(=O)CC(c3ccccc3)c3ccccc3)sc2C1,32µM*,0%
CC(C)CCNC(=O)c1cc(-c2ccc(Br)s2)nc2ccccc12,3.2µM*,-2%
Cc1ccc(CO/N=C\Cc2snc(Sc3ncc(C(F)(F)F)cc3Cl)c2C#N)cc1,4µM*,-8%
